Our source for the growth values is PubChem BioAssay (NCI).

Compounds without any hit were thinned out: in the full panel of roughly 83,000, 20% have a hit.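 In brief: 96-well plates, 48 h treatment, single concentration, percent growth endpoint.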 Values without a mark were called inactive. Activity calls are given as the source filed them. The calls were made as follows: active = growth percent below 10; inactive = the rest.

Among the test systems are HCT-15 colon; HT29 colon; SNB-75 CNS; SNB-19 CNS; U251 CNS; PC-3 prostate; SK-MEL-5 melanoma; UACC-62 melanoma; LOX IMVI melanoma; SK-MEL-28 melanoma; SK-MEL-2 melanoma; EKVX NSCLC; SN12C renal; UO-31 renal; TK-10 renal; ACHN renal; CAKI-1 renal; A498 renal; CCRF-CEM leukemia; MOLT-4 leukemia.
Test in all cases: NCI-60 one-dose screen, 48 h (100 = growth as untreated, 0 = no growth, -100 = all killed)
Conditions in all cases: 10 µM unless noted

With `CC(=O)NCCCS(=O)(=O)O`, the growth was 103% with HCT-15 colon; 98.4% with HT29 colon; 98.7% with SNB-75 CNS; 103% with SNB-19 CNS; 102% in the assay on U251 CNS; 83.9% with PC-3 prostate. Besides, the growth in the assay on SK-MEL-5 melanoma was 120%; in the assay on UACC-62 melanoma, 101%; in the assay with LOX IMVI melanoma it was 94.4%; in the assay on SK-MEL-28 melanoma, 107%; with SK-MEL-2 melanoma, 101%; in the assay on EKVX NSCLC it was 98.6%. The growth was 88.3% in the assay with SN12C renal; 83.9% in the assay with UO-31 renal; 102% in the assay on TK-10 renal; 98.2% in the assay on ACHN renal; 88.5% with CAKI-1 renal; 93.4% in the assay on A498 renal. The growth in the assay with CCRF-CEM leukemia was 106%; in the assay on MOLT-4 leukemia, 104%.
As to `CC1(c2ccccc2)NC(=O)N(CC(=O)Nc2cccc(I)c2)C1=O` (stereo not given), the growth is 92.9% with HCT-15 colon; 95.9% in the assay with HT29 colon; 66.8% in the assay with SNB-75 CNS; 84.7% in the assay on SNB-19 CNS; 88.7% in the assay with U251 CNS; 67.9% in the assay with PC-3 prostate. Besides, the growth is 31.1% with SK-MEL-5 melanoma; 74% in the assay on UACC-62 melanoma; 93.8% in the assay with LOX IMVI melanoma; 93% in the assay on SK-MEL-28 melanoma; 77.5% in the assay on SK-MEL-2 melanoma; 106% in the assay on EKVX NSCLC. Further, the growth with SN12C renal was 96.9%; in the assay on UO-31 renal it was 69.8%; with TK-10 renal, 96.1%; with ACHN renal, 91.4%; in the assay on CAKI-1 renal, 72.9%; in the assay on A498 renal it was 70.5%. For the same compound, the results for the growth in the assay on CCRF-CEM leukemia and with MOLT-4 leukemia were 88.5% and 85.3%, respectively.
With `COc1ccc(C(=O)c2cc3c(N)c(C(=O)Nc4ccc(Br)cc4)sc3nc2C)cc1`, the growth with HCT-15 colon is 69.3%; in the assay with HT29 colon, 74.9%; with SNB-75 CNS, -0.922% (active); in the assay with SNB-19 CNS it was 56.6%; with U251 CNS, 58.7%; with PC-3 prostate, 74.2%. The growth in the assay on SK-MEL-5 melanoma was 81.5%; in the assay with UACC-62 melanoma, 73.4%; in the assay with LOX IMVI melanoma, 84.5%; in the assay with SK-MEL-28 melanoma, 86.4%; in the assay with SK-MEL-2 melanoma it was 74.4%; in the assay with EKVX NSCLC, 83.1%. Also, the growth in the assay with SN12C renal was 84.4%; with UO-31 renal, 72.3%; with TK-10 renal, 98.8%; with ACHN renal, 65.5%; with CAKI-1 renal it was 62.5%; with A498 renal, 83.9%. The growth in the assay with CCRF-CEM leukemia is 88.5%; in the assay with MOLT-4 leukemia, 91.2%.
As to `O=c1[nH]nc(-c2ccc(Cl)cc2)cc1Cc1cccc([N+](=O)[O-])c1`, the growth in the assay with HCT-15 colon is 105%; in the assay with HT29 colon, 116%; in the assay on SNB-75 CNS, 110%; in the assay with SNB-19 CNS, 88.5%; with U251 CNS, 92.1%; in the assay on PC-3 prostate, 91.1%. For the same compound, the growth with SK-MEL-5 melanoma was 79.3%; in the assay with UACC-62 melanoma, 74.3%; in the assay with LOX IMVI melanoma, 93.5%; in the assay with SK-MEL-28 melanoma it was 109%; with SK-MEL-2 melanoma, 174%; in the assay with EKVX NSCLC it was 39.8%. Moreover, the growth was 89.1% in the assay on SN12C renal; 71.7% in the assay with UO-31 renal; 147% in the assay with TK-10 renal; 98.3% with ACHN renal; 80.8% with CAKI-1 renal; 106% with A498 renal. Besides, the growth was -7.68% (active) with CCRF-CEM leukemia and 5.84% (active) in the assay with MOLT-4 leukemia.
Regarding `O=S(=O)(c1cccc(NC2=Nc3cccc4cccc2c34)c1)N1CCCC1`, the growth with HCT-15 colon was 60.4%; with HT29 colon, 67.4%; in the assay on SNB-75 CNS, 73.3%; in the assay with SNB-19 CNS, 77.8%; with U251 CNS, 65.7%; in the assay with PC-3 prostate, 52.4%. Also, the growth was 44.7% in the assay on SK-MEL-5 melanoma; 51.7% with UACC-62 melanoma; 66.7% with LOX IMVI melanoma; 81.4% in the assay with SK-MEL-28 melanoma; 75.2% with SK-MEL-2 melanoma; 62% with EKVX NSCLC. Besides, the growth in the assay on SN12C renal is 72.2%; with UO-31 renal, 67.5%; in the assay with TK-10 renal it was 90.5%; in the assay with ACHN renal it was 66.9%; in the assay on CAKI-1 renal it was 78%; with A498 renal it was 75.1%. Further, the growth is 41.7% in the assay with CCRF-CEM leukemia and 57% with MOLT-4 leukemia.
For the compound `COc1cc(C2CC(c3cccc(Nc4ccncc4)c3)=NN2c2ccc(Cl)cc2)cc(OC)c1OC` (stereo not given), the growth in the assay with HCT-15 colon is -36.4% (active); in the assay on HT29 colon it was -30.3% (active); in the assay with SNB-75 CNS it was 26.1%; in the assay with SNB-19 CNS, 57.9%; in the assay on U251 CNS it was -53.2% (active); in the assay on PC-3 prostate, -22% (active). The growth in the assay on SK-MEL-5 melanoma is -50.7% (active); in the assay on UACC-62 melanoma, 91.1%; in the assay on LOX IMVI melanoma it was -88.8% (active); with SK-MEL-28 melanoma it was -83.2% (active); in the assay with SK-MEL-2 melanoma it was 55.8%; in the assay on EKVX NSCLC, 65.2%. For the same compound, the growth in the assay on SN12C renal is 54.7%; with UO-31 renal, 42.4%; in the assay on TK-10 renal, 68.4%; with ACHN renal, -62.1% (active); in the assay with CAKI-1 renal, 19.2%; in the assay on A498 renal it was 64.1%. In addition, the growth is -9.68% (active) in the assay on CCRF-CEM leukemia and -17.3% (active) in the assay on MOLT-4 leukemia.
As to `CN1CCN(c2ccc(NC3=C(Cl)C(=O)c4ncccc4C3=O)cc2C#N)CC1`, the growth in the assay on HCT-15 colon was 48.2%; in the assay with HT29 colon, 103%; in the assay with SNB-75 CNS, 81.1%; with SNB-19 CNS, 96.8%; in the assay on U251 CNS, 56.1%; with PC-3 prostate, 60.6%. The growth was 97.5% in the assay with SK-MEL-5 melanoma; 83.4% with UACC-62 melanoma; -61.6% (active) in the assay on LOX IMVI melanoma; -50.9% (active) in the assay on SK-MEL-28 melanoma; 78.8% in the assay on SK-MEL-2 melanoma; 36.4% in the assay with EKVX NSCLC. The growth in the assay with SN12C renal was 25.5%; in the assay on UO-31 renal, -34.9% (active); with TK-10 renal, 85.4%; with ACHN renal, -96.1% (active); with CAKI-1 renal, 0.744% (active); with A498 renal it was 79.7%. In addition, the growth with CCRF-CEM leukemia was -19.9% (active); in the assay on MOLT-4 leukemia it was -10.8% (active).
As to `CC1(C)[C@H](O)CC[C@]2(C)[C@@H]1CC[C@@]13C[C@@H](CC[C@H]12)[C@@](O)(CO)C3`, the growth was 105% in the assay with HCT-15 colon; 112% in the assay with HT29 colon; 102% with SNB-75 CNS; 99.7% with SNB-19 CNS; 108% with U251 CNS; 111% in the assay with PC-3 prostate. Moreover, the growth in the assay on SK-MEL-5 melanoma is 101%; in the assay with UACC-62 melanoma, 105%; in the assay on LOX IMVI melanoma, 103%; in the assay with SK-MEL-28 melanoma it was 108%; in the assay with SK-MEL-2 melanoma, 106%; in the assay with EKVX NSCLC, 104%. The growth in the assay with SN12C renal was 103%; with UO-31 renal, 93.6%; with TK-10 renal, 108%; in the assay with ACHN renal, 106%; in the assay with CAKI-1 renal it was 97.8%; in the assay on A498 renal, 96.9%. The growth with CCRF-CEM leukemia is 106%; with MOLT-4 leukemia it was 108%.
